We go through 39 compounds from PubChem BioAssay (Tox21).

“And” between values parts separate entries of the source, which are not always exact repeats. Identical values can stand only once. Records with an inconclusive call do not appear. Some compounds were tested as several samples or in several runs, with calls that do not always agree. The source made the active and inactive calls. Unless noted, calls follow the shape of the dose curve; as a rule, active = well fitted curve in the direction sought with a large enough effect in the repeat runs; inconclusive = weak or mixed curves; inactive = no such curve, though single readings can be large; an effect the other way counts as inactive or inconclusive.

The nature of assay [1]: qHTS assay to identify small molecule antagonists of the estrogen related receptor (ERR) signaling pathway (AID 1224819;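 also: luminescence from an ERR-driven luciferase reporter measured with One-Glo reagent; series mostly up to about 46 µM; nearly all actives have a fitted effect of over 50% in size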). An outline of the steps:
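ERR reporter cell line (NTP) plated at 2,000 cells/well, settled 6 h at 37C/5% CO2, then exposed to LOPAC compounds for 18 h at 37C. One-Glo luciferase luminescence read after 30 min at room temperature.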
A general note: Quantitative high-throughput screening tests each substance at several concentrations.

For assay [2], the system named is estrogen-related receptor alpha (ERRalpha) with PGC-1alpha coactivator, human. The assay can be described thus: qHTS assay to identify small molecule antagonists of the estrogen related receptor signaling pathway with the pleiotropic PPARgamma coactivator (PGC) (AID 1224821; calls by dose curve;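 also: series mostly up to about 46 µM; lower luminescence signal means antagonism of PGC/ERR signalling; nearly all actives have a fitted effect of over 50% in size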). An outline of the steps: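 Luminescent read-out (One-Glo, 30 min at room temperature) following 18 h treatment of PGC/ERR cells at 37 C with compounds delivered in DMSO. Cells had settled 6 h at 37 C/5% CO2 before dosing.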

The target of assay [3] is Retinoic acid receptor RXR-alpha (Homo sapiens) (UniProt P19793). The assay can be described thus: qHTS assay to identify small molecule agonists of the RXR signaling pathway (AID 1159527; calls by dose curve; also: nearly all actives have a fitted effect of over 35% in size; also: potency is read from the fitted curve at half-maximal effect). An outline of the steps:
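16 hr incubation of compound-treated RXR-alpha-UAS-bla HEK 293T cells (2% charcoal-stripped FBS, 37 C) preceded a 2 hr room-temperature LiveBLAzer FRET substrate step and blue/green fluorescence measurement.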

A short description of assay [4]: qHTS assay to identify small molecule agonists of the RXR signaling pathway - cell viability counter screen (AID 1159529).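 Also: HEK 293T cells carrying an RXR-alpha UAS beta-lactamase reporter; series mostly up to about 77 µM; nearly all actives have a fitted effect of over 50% in size.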 An outline of the steps: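 In this parallel viability measure, GeneBLAzer RXR-alpha HEK 293T cells (2% charcoal-stripped FBS) were given a 5 hr preincubation, treated with compounds 16 hr at 37 C, and read by CellTiter-Glo luminescence.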
A short description of assay [5]: qHTS assay to identify small molecule antagonists of the retinoic acid receptor (RAR) signaling pathway (AID 1159552; also: nearly all actives have a fitted effect of over 50% in size; also: potency is read from the fitted curve at half-maximal effect). An outline of the steps: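 C3RL4 RARE-luc cells, overnight plating; retinol 1 uM final added right after compound; 6 hr 37 C; luciferase read at 30 min RT.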
Assay [6] in a line: qHTS assay to identify small molecule agonists of the estrogen related receptor (ERR) signaling pathway (AID 1224820). Also: potency is read from the fitted curve at half-maximal effect. An outline of the steps:
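Cells: ERR line from NTP, 2,000/well. Pre-incubation 6 h, 37 C/5% CO2. Compound (DMSO) pin transfer, 18 h 37 C. One-Glo, 30 min RT, luminescence.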

The nature of assay [7]: qHTS assay to identify small molecule antagonists of the estrogen related receptor signaling pathway with the pleiotropic PPARgamma coactivator (PGC) cell viability counter screen (AID 1224822;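 also: series mostly up to about 46 µM; viability read after 17.5 h compound exposure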). An outline of the steps:
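PGC/ERR cells rested 6 h, then compound-treated 17.5 h at 37 C. CellTiter-Fluor added for 30 min at 37 C, viability measured by fluorescence intensity.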

Assay [8] in a line: qHTS assay to identify small molecule agonists of the estrogen related receptor signaling pathway with the pleiotropic PPARgamma coactivator (PGC) (AID 1224823). Also: potency is read from the fitted curve at half-maximal effect. An outline of the steps: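 Steps: plate PGC/ERR cells at 2,000 cells/well; incubate 6 h, 37 C/5% CO2; pin-transfer compounds (DMSO); incubate 18 h, 37 C; add One-Glo; 30 min RT; read luminescence.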
The nature of assay [9]: qHTS assay to identify small molecule agonists of the retinoic acid receptor (RAR) signaling pathway (AID 1159553). An outline of the steps: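 C3RL4 RARE-luciferase cells were seeded at 1,000/well and grown overnight at 37 C, then exposed to compounds for 6 hr at 37 C, 5% CO2. Luciferase reagent was added and luminescence was read after 30 min at room temperature.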
A short description of assay [10]: qHTS assay to identify small molecule antagonists of the retinoid acid receptor (RAR) signaling pathway - cell viability counter screen (AID 1159551). Also: nearly all actives have a fitted effect of over 35% in size. An outline of the steps:
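C3RL4 RARE-luciferase cells, 1,000/well, incubated overnight, then dosed with compound plus 1 uM retinol (final). After 6 hr at 37 C, viability read by CellTiter-Glo ATP luminescence following 30 min at room temperature.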

Chain of Retinoic acid receptor RXR-alpha (Homo sapiens) (P19793 whole entry, looked up): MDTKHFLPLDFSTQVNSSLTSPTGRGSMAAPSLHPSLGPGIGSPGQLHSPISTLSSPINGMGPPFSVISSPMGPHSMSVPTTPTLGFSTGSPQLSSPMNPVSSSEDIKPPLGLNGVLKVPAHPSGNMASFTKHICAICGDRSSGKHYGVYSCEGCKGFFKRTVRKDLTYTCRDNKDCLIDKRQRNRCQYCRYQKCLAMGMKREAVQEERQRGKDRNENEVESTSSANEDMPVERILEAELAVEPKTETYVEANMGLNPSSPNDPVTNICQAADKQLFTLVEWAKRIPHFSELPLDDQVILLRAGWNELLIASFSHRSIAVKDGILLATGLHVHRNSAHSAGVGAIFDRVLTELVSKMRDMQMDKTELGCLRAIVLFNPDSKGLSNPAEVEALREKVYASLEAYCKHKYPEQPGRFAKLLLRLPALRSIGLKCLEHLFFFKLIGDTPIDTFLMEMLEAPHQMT

Take `NC(=O)c1cnccn1`: the compound was classed as inactive in assay [1] and in assay [2].

As to `COc1ccc2[nH]cc(CCNC(C)=O)c2c1`, the outcome in [1] and in [2] was inactive.

Regarding `Oc1ccc(/C=C/c2cc(O)cc(O)c2)cc1`, the Potency entry in [3] and in assay [4] was “inactive” throughout. Further, the Potency in [5] was 49 µM (active) and 43.3 µM (active); in [6], 3.62 µM (active); in assay [8] it was 11.4 µM (active). Besides, the result in [1] and in assay [7] was inactive.

For `CC1(C)[C@@H]2CC[C@@]1(C)C(=O)C2`, the Potency result in assay [3], in assay [4] and in [5] was “inactive” in each case. Moreover, in [9], the outcome was inactive.

Take `O=C(C1CCCCC1)N1CC(=O)N2CCc3ccccc3C2C1` (centres undefined): the Potency entry in assay [4], in [5], in assay [6] and in [8] was “inactive” throughout. Further, the outcome in assay [10], in [9], in assay [1], in assay [2] and in assay [7] was inactive.

With `NC(=O)c1ccccc1O`, the Potency result in [3], in assay [4] and in [5] was “inactive” in each case. Further, in assay [9], the call was inactive.

Consider `Nc1ccc(C(=O)O)cc1`, for which the Potency entry in assay [3], in assay [4] and in [5] was “inactive” each time. Besides, the outcome in [9] was inactive.

Consider `COc1c2occc2cc2ccc(=O)oc12`, for which the Potency entry in [3], in assay [4] and in [5] was “inactive” in each case. In [9], the result was inactive.

For the compound `O=S(=O)(O)c1ccc2cc(O)ccc2c1`, the Potency entry in assay [3], in assay [4] and in [5] was “inactive” throughout. Besides, the compound was classed as inactive in assay [9].

With `O=c1ccc2ccccc2o1`, the Potency result in assay [3], in assay [4] and in assay [5] was “inactive” throughout. In assay [9], the call was inactive.

Consider `Cc1ccccc1C(OCCN(C)C)c1ccccc1` (centres undefined), for which the Potency entry in assay [4], in [5], in assay [6] and in assay [8] was “inactive” in each case. Further, the compound was classed as inactive in assay [9], in assay [1] and in [7].

As for `N=C(N)c1ccc(OCCCCCOc2ccc(C(=N)N)cc2)cc1`, the Potency entry in assay [3], in [4] and in assay [5] was “inactive” each time. Moreover, in [9], the outcome was inactive.

Regarding `OC(Cn1cncn1)(Cn1cncn1)c1ccc(F)cc1F`, the Potency entry in [4] was “inactive”.

In the case of `OCCc1ccccc1`, the Potency entry in [3], in assay [4] and in assay [5] was “inactive” each time. Moreover, the result in assay [9] was inactive.

With `CC(=O)Nc1nnc(S(N)(=O)=O)s1`, the Potency result in assay [3], in assay [4] and in assay [5] was “inactive” in each case. The call in [9] and in [7] was inactive.

In the case of `O=C1CN(/N=C/c2ccc([N+](=O)[O-])o2)C(=O)N1`, the Potency entry in assay [3], in assay [4] and in [5] was “inactive” throughout. Moreover, the result in [9] was inactive.

Turning to `O=C(c1ccccc1)c1ccccc1`, the Potency result in assay [3], in assay [4] and in assay [5] was “inactive” in each case. In addition, the compound was called inactive in assay [9].

For the compound `Cn1c(=O)c2[nH]cnc2n(C)c1=O`, the Potency in assay [3] was 13.8 µM (active) and inactive. In addition, the Potency entry in [4] was “inactive”. The compound was classed as inactive in assay [10] and in assay [7].

Regarding `O=C(O)CCCCCCCC(=O)O`, the Potency entry in assay [3], in [4] and in [5] was “inactive” throughout. Moreover, the compound was classed as inactive in assay [9] and in assay [7].

For `CC(O)CN(CCN(CC(C)O)CC(C)O)CC(C)O` (centres undefined), the Potency entry in [3], in assay [4] and in [5] was “inactive” in each case. Moreover, the call in assay [9] was inactive.

On to `Nc1ccn([C@H]2CC[C@@H](CO)O2)c(=O)n1`, for which the Potency result in [3] and in [4] was “inactive” throughout. Besides, the result in assay [10] and in [7] was inactive.

With `Cc1ccc(C)c(OCCCC(C)(C)C(=O)O)c1`, the Potency entry in assay [3], in [4] and in [5] was “inactive” throughout. Further, the compound was called inactive in assay [9].

As for `CCOc1ccc(NC(=O)CC(C)O)cc1` (centres undefined), the Potency result in assay [3], in [4] and in assay [5] was “inactive” in each case. Moreover, the compound was called inactive in assay [9].

As for `Nc1ccc(O)c(C(=O)O)c1`, the Potency result in assay [3], in assay [4] and in [5] was “inactive” throughout. The outcome in assay [9] was inactive.

With `CCC1(c2ccccc2)C(=O)NCNC1=O`, the Potency result in assay [3], in assay [4] and in [5] was “inactive” in each case. For the same compound, the compound was called inactive in assay [9] and in assay [7].

As for `NS(=O)(=O)c1cc(C(=O)O)c(NCc2ccco2)cc1Cl`, the Potency entry in assay [4] was “inactive”. In addition, the compound was classed as inactive in assay [9].

With `CCCC(CCC)C(=O)O`, in assay [4], the Potency result was “inactive”. Besides, the compound was called inactive in assay [10] and in assay [7].

Take `Cc1ccc(S(=O)(=O)NC(=O)NN2CCCCCC2)cc1`: the Potency result in assay [3], in assay [4], in assay [5], in assay [6] and in [8] was “inactive” each time. For the same compound, the compound was called inactive in [9], in [1] and in assay [7].

For the compound `CNC[C@H](O)c1cccc(O)c1`, the Potency result in assay [3], in [4], in assay [5] and in assay [6] was “inactive” throughout. Also, the outcome in assay [9], in [1] and in assay [7] was inactive.

As to `O=C(O)CCC(=O)O`, the Potency result in assay [3], in assay [4] and in assay [5] was “inactive” throughout. For the same compound, in [9], the outcome was inactive.

In the case of `CC(O)C(=O)O` (centres undefined), the Potency entry in [3], in [4] and in [5] was “inactive” throughout. For the same compound, in [9], the compound was called inactive.

In the case of `CC(O)CO` (centres undefined), the Potency entry in assay [3], in assay [4] and in [5] was “inactive” throughout. Moreover, in [9], the compound was called inactive.

Turning to `Cc1cc(=O)n(-c2ccccc2)n1C`, the Potency entry in assay [3], in assay [4] and in assay [5] was “inactive” throughout. In assay [9], the call was inactive.

With `O=C(O)c1cccnc1`, the Potency entry in assay [4] was “inactive”.

As for `C[C@]12C=CC(=O)C=C1CC[C@@H]1[C@@H]2[C@@H](O)C[C@@]2(C)[C@H]1CC[C@]2(O)C(=O)CO`, the Potency result in assay [3], in [4] and in assay [5] was “inactive” each time. For the same compound, in assay [9], the result was inactive.

On to `NC(N)=NC(=O)c1nc(Cl)c(N)nc1N`, for which the Potency result in assay [3] and in assay [4] was “inactive” each time. In assay [7], the outcome was inactive.

Turning to `O=C(O)C(=O)O`, the Potency entry in [3], in assay [4] and in [5] was “inactive” each time. The result in assay [9] was inactive.

For `Cn1cc[nH]c1=S`, the Potency entry in assay [4] and in assay [5] was “inactive” in each case. Moreover, the result in assay [10] and in [9] was inactive.

For `CC(C)(Oc1ccc(C2CC2(Cl)Cl)cc1)C(=O)O` (centres undefined), the Potency entry in assay [3], in [4] and in [5] was “inactive” in each case. In addition, the compound was classed as inactive in assay [9] and in assay [7].
